The record followed here is PubChem BioAssay (Tox21).

Several values for one entry are separate records, joined by “and”; a condition that tells them apart may be missing. Equal entries are not always repeated. A number with no mark means an inactive call. Results filed as inconclusive are left out. Activity calls are given as the source filed them. Unless noted, calls follow the shape of the dose curve; as a rule, active = well fitted curve in the direction sought with a large enough effect in the repeat runs; inconclusive = weak or mixed curves; inactive = no such curve, though single readings can be large; an effect the other way counts as inactive or inconclusive.

Assay [1] can be described thus: qHTS assay to identify small molecule agonists of the androgen receptor (AR) signaling pathway in the presence of an antagonist - cell viability counter screen (AID 1259379). Also: nearly all actives have a fitted effect of over 25% in size. Also: potency is read from the fitted curve at half-maximal effect. In a few lines:
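Counter screen for cell viability run in parallel with the AR agonist-mode luciferase assay. MDA-kb2 cells were co-treated with nilutamide (3.0uM final) and compounds, then incubated 16 hr at 37C, and CellTiter-Fluor fluorescence was measured.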

Assay [2] can be described thus: qHTS assay to identify small molecule agonists of the estrogen receptor beta (ER-beta) signaling pathway - cell viability counter screen (AID 1259380). Also: nearly all actives have a fitted effect of over 30% in size. Also: potency is read from the fitted curve at half-maximal effect. An outline of the steps: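 In this qHTS counter screen, HEK293T cells carrying an ER-beta/UAS beta-lactamase reporter, grown in 2% charcoal-stripped FBS, received compound for 16 hr; ATP-based CellTiter-Glo luminescence was then read after 30 min at room temperature.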

The target in assay [3] is Androgen receptor (Homo sapiens) (UniProt P10275). As to the kind of experiment: qHTS assay to identify small molecule agonists of the androgen receptor (AR) signaling pathway in the presence of an antagonist (AID 1259381; calls by dose curve; also: nearly all actives have a fitted effect of over 15% in size). In a few lines:
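AR antagonist background: nilutamide 3.0uM final. Cell line: MDA-kb2, MMTV-driven luciferase, responsive to both AR and GR. Exposure 16hr, 37C, no CO2; ONE-Glo luminescence.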

Assay [4] has as its target Estrogen receptor (Homo sapiens) (UniProt P03372). As to the kind of experiment: qHTS assay to identify small molecule agonists of the estrogen receptor alpha (ER-alpha) signaling pathway in the presence of an antagonist (AID 1259383; calls by dose curve; also: top concentration of the series differs between compounds; nearly all actives have a fitted effect of over 15% in size). An outline of the steps:
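ER-alpha agonism measured under antagonist challenge: 10.0nM ICI-182,780 (final) plus compound, 15 concentrations, 22hr, VM7Luc4E2 ERE-luciferase cells. Read by luminescence.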

The nature of assay [5]: qHTS assay to identify small molecule agonists of the estrogen receptor alpha (ER-alpha) signaling pathway in the presence of an antagonist - cell viability counter screen (AID 1259386).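 Also: cells exposed to compounds for 22 h at 37 °C before the viability read; nearly all actives have a fitted effect of over 30% in size.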 Also: potency is read from the fitted curve at half-maximal effect. In a few lines:
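Steps: 5-day stripped-FBS culture; seed and incubate 24hr; add ICI-182,780 (10.0nM final); pin 15-point compound titration; incubate 22hr at 37C; add CellTiter-Fluor at 21hr; read fluorescence.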
For orientation: Quantitative high-throughput screening tests each substance at several concentrations.

Assay [6] has as its target Progesterone receptor (Homo sapiens) (UniProt P06401). The assay is described as follows: qHTS assay to identify small molecule agonists of the progesterone receptor (PR) signaling pathway (AID 1346784; calls by dose curve; also: nearly all actives have a fitted effect of over 30% in size). In a few lines:
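PR-UAS-bla HEK 293T cells carrying a UAS-driven beta-lactamase reporter were seeded in medium with 2% charcoal-stripped FBS, preincubated 6 hr at 37C, then exposed to compounds in DMSO for 16 hr; agonism was read by LiveBLAzer B/G FRET fluorescence.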

Assay [7] shares this target. The assay is described as follows: qHTS assay to identify small molecule antagonists of the progesterone receptor (PR) signaling pathway (AID 1346795; active = well fitted inhibition curve with a large enough effect in the signal ratio in the repeat runs, not every such curve was filed as active; the % refers to the signal ratio; also: potency is read from the fitted curve at half-maximal effect). An outline of the steps:
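PR-UAS-bla HEK293T cells carrying a UAS-driven beta-lactamase reporter were plated in medium with 2% charcoal-stripped FBS and rested 6 hr at 37C. Compounds were added with 1 nM R5020 (final) for 16 hr, then FRET substrate loaded 2 hr at room temperature.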

The nature of assay [8]: qHTS assay to identify small molecule antagonists of the progesterone receptor (PR) signaling pathway - cell viability counter screen (AID 1346798). Also: nearly all actives have a fitted effect of over 50% in size. Also: potency is read from the fitted curve at half-maximal effect. An outline of the steps:
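PR-UAS-bla HEK293T cells in medium with 2% charcoal-stripped FBS were treated with compounds plus R5020 for 16 hr at 37C. Cell viability was then read by CellTiter-Glo luminescence after 30 min at room temperature in the same wells.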

Assay [9] is described as follows: qHTS assay to identify small molecule agonists of the progesterone receptor (PR) signaling pathway - cell viability counter screen (AID 1346799; calls by dose curve; also: nearly all actives have a fitted effect of over 45% in size; also: potency is read from the fitted curve at half-maximal effect). An outline of the steps:
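PR-UAS-bla HEK293T cells, 3,000 per well in medium with 2% charcoal-stripped FBS, were preincubated 6 hr at 37C, then exposed to compounds for 16 hr; viability was read as CellTiter-Glo luminescence after 30 min at room temperature.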

Assay [10] is described as follows: qHTS assay to identify small molecule antagonists of the TGF-beta/Smad signaling pathway - cell viability counter screen (AID 1346824). Also: nearly all actives have a fitted effect of over 50% in size. Also: potency is read from the fitted curve at half-maximal effect. In a few lines:
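Cytotoxicity counter-screen run in the same wells as the beta-lactamase Smad reporter read: CellTiter-Glo luminescence after 30 min at room temperature. HEK 293T SBE-bla cells had 5 hr compound exposure at 37 C with TGF-beta1 (0.25 ng/mL stock).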

A short description of assay [11]: qHTS assay to identify small molecule agonists of the TGF-beta/Smad signaling pathway - cell viability counter screen (AID 1346829). Also: nearly all actives have a fitted effect of over 45% in size. Also: potency is read from the fitted curve at half-maximal effect. An outline of the steps:
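Cytotoxicity counter screen: CellTiter-Glo luminescence (30 min, room temperature) measured in the SBE-bla HEK 293T reporter wells after 5 hr compound treatment at 37 C and the 2 hr substrate step.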

A short description of assay [12]: qHTS assay to identify small molecule agonists of the TGF-beta/Smad signaling pathway (AID 1346859; active = well fitted activation curve with a large enough effect in the signal ratio in the repeat runs, not every such curve was filed as active; the % refers to the signal ratio; also: series mostly up to about 77 µM). In a few lines:
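HEK 293T cells stably carrying a beta-lactamase reporter driven by the Smad binding element were seeded overnight, exposed to DMSO-dissolved compounds for 5 hr at 37 C, 5% CO2, then loaded with FRET substrate for 2 hr at room temperature.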

Assay [13] deals with Thyrotropin-releasing hormone receptor (Homo sapiens) (UniProt P34981). As to the kind of experiment: qHTS assay to identify small molecule antagonists of the thyrotropin-releasing hormone receptor (TRHR) signaling pathway (AID 1346877; active = well fitted inhibition curve with a large enough effect in the repeat runs, not every such curve was filed as active; also: series mostly up to about 51 µM). An outline of the steps: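 Human TRHR in HEK293 cells; inhibition of the intracellular calcium rise triggered by 1 nM TRH was followed by fluorescence over 3 min. Compounds were run at 15 concentrations, three replicates each.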
Thyrotropin-releasing hormone receptor (Homo sapiens), sequence (P34981 whole entry, looked up): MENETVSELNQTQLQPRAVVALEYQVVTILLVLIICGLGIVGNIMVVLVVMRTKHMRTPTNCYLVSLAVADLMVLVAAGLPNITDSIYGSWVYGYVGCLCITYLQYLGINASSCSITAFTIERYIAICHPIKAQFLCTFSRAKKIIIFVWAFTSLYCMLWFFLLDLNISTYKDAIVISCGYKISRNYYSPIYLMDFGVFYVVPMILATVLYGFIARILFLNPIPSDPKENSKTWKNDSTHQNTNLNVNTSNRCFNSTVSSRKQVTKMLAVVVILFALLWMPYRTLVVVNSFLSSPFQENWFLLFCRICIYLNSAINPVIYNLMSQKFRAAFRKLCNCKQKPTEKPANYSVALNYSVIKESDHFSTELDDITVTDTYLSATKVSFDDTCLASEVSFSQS

Assay [14] shares this target. The assay is described as follows: qHTS assay to identify small molecule agonists of the thyrotropin-releasing hormone receptor (TRHR) signaling pathway (AID 1346891; calls by dose curve; also: series mostly up to about 58 µM). In a few lines:
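TRHR-expressing HEK293 cells were plated 18 h at 37 °C/5% CO2, loaded with calcium dye 2 h at 37 °C, then given compound in DMSO; fluorescence was read kinetically for 3 min at 1 s intervals.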

Assay [15] in a line: Human pregnane X receptor (PXR) small molecule agonists, qHTS cell viability counter screen (AID 1346977). Also: nearly all actives have a fitted effect of over 50% in size. Also: potency is read from the fitted curve at half-maximal effect. An outline of the steps: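 PXR-Luc HepG2 cells in medium with 5% charcoal-stripped FBS were pre-incubated 5hr, then exposed to compounds for 24hr at 37C. Viability was read in the same wells by CellTiter-Fluor fluorescence, reagent added after 23hr with a 1hr incubation.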

The nature of assay [16]: Caspase-3/7 induction in HepG2 cells by small molecules, qHTS assay (AID 1346978). Also: nearly all actives have a fitted effect of over 15% in size. Also: potency is read from the fitted curve at half-maximal effect. In a few lines:
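Caspase-3/7 induction was measured by Caspase-Glo 3/7 luminescence (30 min, room temperature) after a 17 hr compound exposure of wild-type HepG2 cells seeded at 2,000 per well and pre-incubated 5 hr.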

Assay [17] is described as follows: qHTS assay to identify small molecule antagonists of the estrogen receptor beta (ER-beta) signaling pathway - cell viability counter screen (AID 1259382). Also: nearly all actives have a fitted effect of over 55% in size. Also: potency is read from the fitted curve at half-maximal effect. An outline of the steps: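 HEK293T ER-beta-UAS-bla, 2% charcoal-stripped FBS; compounds + 1nM E2 16 hr 37C; CellTiter-Glo luminescence, 30 min RT.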
A short description of assay [18]: qHTS assay to identify small molecule agonists or antagonists of the thyroid stimulating hormone receptor (TSHR) signaling pathway - wild type cell line counter screen (AID 1259384; calls by dose curve). In a few lines: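 Counter screen in untransfected Hek293: compounds (15-point titration, triplicate) plus phosphodiesterase inhibitor Ro20-1724 added after 18 h plating; 30 min RT. Intracellular cAMP via competitive d2/cryptate immunoassay, 1 h incubation.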

Assay [19] concerns the target Thyrotropin receptor (Homo sapiens) (UniProt P16473). The assay is described as follows: qHTS assay to identify small molecule antagonists of the thyroid stimulating hormone receptor (TSHR) signaling pathway (AID 1259385; calls by dose curve; also: nearly all actives have a fitted effect of over 20% in size; also: potency is read from the fitted curve at half-maximal effect). In a few lines: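 Antagonist mode: compound-treated TSHR-expressing HEK293 cells were stimulated with 1.5 ng/mL TSH (final) in presence of Ro20-1724 for 30 min at RT. HTRF cAMP detection after 1 h; each compound tested at 15 concentrations, triplicate.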

Progesterone receptor (Homo sapiens), sequence (P06401 whole entry, looked up): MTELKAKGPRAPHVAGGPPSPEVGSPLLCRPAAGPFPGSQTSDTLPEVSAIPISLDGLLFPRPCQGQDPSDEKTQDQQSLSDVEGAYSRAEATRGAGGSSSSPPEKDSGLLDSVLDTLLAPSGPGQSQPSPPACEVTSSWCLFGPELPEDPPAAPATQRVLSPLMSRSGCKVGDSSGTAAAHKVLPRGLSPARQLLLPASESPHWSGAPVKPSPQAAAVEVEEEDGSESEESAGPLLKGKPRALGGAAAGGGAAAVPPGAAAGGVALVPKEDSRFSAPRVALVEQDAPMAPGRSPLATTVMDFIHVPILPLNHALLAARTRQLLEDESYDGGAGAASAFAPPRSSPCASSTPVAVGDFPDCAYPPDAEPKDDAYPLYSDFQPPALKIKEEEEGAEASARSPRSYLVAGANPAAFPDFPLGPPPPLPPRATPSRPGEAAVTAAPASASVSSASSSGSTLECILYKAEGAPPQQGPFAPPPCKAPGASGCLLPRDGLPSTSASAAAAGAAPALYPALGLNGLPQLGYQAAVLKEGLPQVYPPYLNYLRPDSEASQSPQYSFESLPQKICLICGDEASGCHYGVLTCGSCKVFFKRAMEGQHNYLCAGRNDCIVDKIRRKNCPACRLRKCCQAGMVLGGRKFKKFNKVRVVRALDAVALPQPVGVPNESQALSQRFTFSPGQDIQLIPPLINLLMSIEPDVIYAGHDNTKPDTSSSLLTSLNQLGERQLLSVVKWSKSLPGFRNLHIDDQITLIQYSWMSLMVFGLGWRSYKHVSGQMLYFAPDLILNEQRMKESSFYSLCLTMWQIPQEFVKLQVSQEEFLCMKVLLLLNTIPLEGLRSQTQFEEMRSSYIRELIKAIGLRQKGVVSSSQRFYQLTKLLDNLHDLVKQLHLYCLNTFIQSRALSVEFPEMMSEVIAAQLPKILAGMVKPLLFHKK
Estrogen receptor (Homo sapiens), sequence (P03372 whole entry, looked up): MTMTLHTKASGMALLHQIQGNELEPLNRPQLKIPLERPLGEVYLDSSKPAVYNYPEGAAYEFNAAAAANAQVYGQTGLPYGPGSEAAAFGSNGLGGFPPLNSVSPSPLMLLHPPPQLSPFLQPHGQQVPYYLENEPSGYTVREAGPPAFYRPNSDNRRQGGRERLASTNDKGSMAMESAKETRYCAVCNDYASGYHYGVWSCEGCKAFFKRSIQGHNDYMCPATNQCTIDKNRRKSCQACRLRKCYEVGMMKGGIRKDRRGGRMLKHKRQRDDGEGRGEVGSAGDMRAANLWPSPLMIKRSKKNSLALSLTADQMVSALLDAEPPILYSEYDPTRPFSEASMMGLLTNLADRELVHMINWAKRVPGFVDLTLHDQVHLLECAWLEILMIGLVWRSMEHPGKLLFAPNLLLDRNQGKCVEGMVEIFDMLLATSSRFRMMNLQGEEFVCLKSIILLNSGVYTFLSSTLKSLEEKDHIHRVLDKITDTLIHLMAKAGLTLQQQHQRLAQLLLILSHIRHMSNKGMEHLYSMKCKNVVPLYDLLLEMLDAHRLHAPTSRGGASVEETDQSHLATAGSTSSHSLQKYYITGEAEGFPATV
Androgen receptor (Homo sapiens), sequence (P10275 whole entry, looked up): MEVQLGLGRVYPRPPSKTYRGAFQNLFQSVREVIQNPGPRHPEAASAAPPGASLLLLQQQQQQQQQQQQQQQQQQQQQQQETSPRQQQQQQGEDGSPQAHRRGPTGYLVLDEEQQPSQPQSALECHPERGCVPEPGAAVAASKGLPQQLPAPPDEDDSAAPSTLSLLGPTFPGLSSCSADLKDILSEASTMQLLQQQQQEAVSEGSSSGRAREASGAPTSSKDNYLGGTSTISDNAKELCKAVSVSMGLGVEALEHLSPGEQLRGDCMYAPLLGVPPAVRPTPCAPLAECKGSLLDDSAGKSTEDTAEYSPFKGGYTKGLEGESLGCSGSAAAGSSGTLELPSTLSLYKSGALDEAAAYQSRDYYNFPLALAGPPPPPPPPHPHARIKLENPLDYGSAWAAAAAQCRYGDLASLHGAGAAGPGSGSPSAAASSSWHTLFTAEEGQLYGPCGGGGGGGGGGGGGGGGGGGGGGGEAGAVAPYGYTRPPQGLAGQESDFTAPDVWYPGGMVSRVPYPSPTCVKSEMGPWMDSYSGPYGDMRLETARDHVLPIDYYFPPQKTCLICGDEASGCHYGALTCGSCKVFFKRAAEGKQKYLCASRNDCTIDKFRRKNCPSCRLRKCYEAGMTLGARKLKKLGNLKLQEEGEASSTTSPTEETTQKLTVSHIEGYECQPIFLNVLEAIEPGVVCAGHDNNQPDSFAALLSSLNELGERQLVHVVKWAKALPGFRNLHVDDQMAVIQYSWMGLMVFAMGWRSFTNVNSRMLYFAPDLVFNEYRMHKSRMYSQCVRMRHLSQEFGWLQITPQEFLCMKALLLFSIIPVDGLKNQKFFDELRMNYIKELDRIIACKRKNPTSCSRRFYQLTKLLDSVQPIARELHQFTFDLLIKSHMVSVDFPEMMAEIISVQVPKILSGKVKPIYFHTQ
Thyrotropin receptor (Homo sapiens), sequence (P16473 whole entry, looked up): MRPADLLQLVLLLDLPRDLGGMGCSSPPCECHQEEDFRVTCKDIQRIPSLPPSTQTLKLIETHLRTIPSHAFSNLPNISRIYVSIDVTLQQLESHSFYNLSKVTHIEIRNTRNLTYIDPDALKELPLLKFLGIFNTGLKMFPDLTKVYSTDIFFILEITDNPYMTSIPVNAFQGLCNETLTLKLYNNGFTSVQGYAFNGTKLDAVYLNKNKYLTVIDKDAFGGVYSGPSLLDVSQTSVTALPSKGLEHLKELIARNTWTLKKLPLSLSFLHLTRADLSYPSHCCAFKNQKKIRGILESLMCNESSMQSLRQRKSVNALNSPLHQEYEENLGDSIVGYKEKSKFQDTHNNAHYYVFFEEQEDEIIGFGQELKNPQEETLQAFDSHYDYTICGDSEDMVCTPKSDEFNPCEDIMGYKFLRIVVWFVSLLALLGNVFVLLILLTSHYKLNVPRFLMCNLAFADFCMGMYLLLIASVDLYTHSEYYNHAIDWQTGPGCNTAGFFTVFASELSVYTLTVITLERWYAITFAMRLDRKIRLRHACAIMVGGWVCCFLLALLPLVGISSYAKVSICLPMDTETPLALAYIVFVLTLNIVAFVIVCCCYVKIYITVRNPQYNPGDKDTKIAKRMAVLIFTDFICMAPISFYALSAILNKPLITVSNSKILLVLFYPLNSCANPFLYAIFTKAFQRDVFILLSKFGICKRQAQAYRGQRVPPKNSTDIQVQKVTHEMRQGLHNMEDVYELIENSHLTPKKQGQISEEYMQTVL

Consider `NC(=O)c1ccc(N)nc1`, for which the Potency entry in assay [1], in [3], in assay [4], in assay [5], in assay [6] and in assay [7] was “inactive” each time. In addition, the Potency entry in assay [10], in assay [11], in [13], in assay [14], in assay [15] and in assay [16] was “inactive” in each case. Besides, the Potency is 48.6 µM (active) in assay [2], 17.2 µM (active) in assay [8] and 21.7 µM (active) in [9]. In addition, the compound was called inactive in [12].

For the compound `CCOc1cc(C(C)(C)C)ccc1C1COC(c2c(F)cccc2F)=N1` (stereo not given), the Potency entry in assay [1], in assay [3], in assay [4], in assay [5], in assay [11] and in [14] was “inactive” throughout. Further, the Potency entry in assay [16] was “inactive”. The Potency in assay [2] is 18.6 µM (active); in assay [17], 29.5 µM (active); in [7], 23.4 µM (active); in assay [8], 37.1 µM (active). In addition, the compound was called inactive in assay [12].

For `CC(C)N1C(=O)N(c2ccccc2)CSC1=NC(C)(C)C`, the Potency entry in [1], in [3], in [4], in [5], in assay [6] and in assay [10] was “inactive” each time. For the same compound, the Potency entry in assay [11], in assay [13], in [14] and in [16] was “inactive” throughout. Also, the Potency in assay [2] is 54.5 µM (active); in assay [7], 17.2 µM (active). The result in [18] and in [12] was inactive.

Consider `CCOC(=O)CC(=O)CCl`, for which the Potency in assay [1] was 61.1 µM (active). Also, the Potency entry in assay [2], in [3], in assay [17], in assay [4], in assay [5] and in assay [6] was “inactive” each time. Also, the Potency result in [7], in [8], in assay [9], in assay [10], in assay [11] and in assay [15] was “inactive” throughout. In addition, the Potency entry in [16] is “inactive”. The outcome in [12] was inactive.

Turning to `N#CSCSC#N`, the Potency in assay [1] is 70.1 µM (active) and 67.9 µM (active); in assay [2], 27.9 µM (active) and 27 µM (active); in [17] it was 55.7 µM (active) and 48.1 µM (active); in assay [19], 55.7 µM (active); in assay [15], 39.8 µM (active) and 53.9 µM (active). The Potency entry in assay [3], in assay [8], in assay [9], in [11], in assay [13] and in assay [14] was “inactive” each time. The result in assay [18] and in assay [12] was inactive.

Consider `COP(N)(=S)OC`, for which the Potency entry in assay [1], in assay [2], in assay [3], in [17], in [4] and in assay [19] was “inactive” each time. Besides, the Potency result in [5], in assay [6], in assay [7], in assay [8], in assay [9] and in assay [10] was “inactive” in each case. Further, the Potency result in assay [11], in assay [15] and in [16] was “inactive” in each case. Also, the compound was classed as inactive in assay [12].

As to `CC1(C)CN=C(NN=C(/C=C/c2ccc(C(F)(F)F)cc2)/C=C/c2ccc(C(F)(F)F)cc2)NC1`, the Potency in [1] was 30.6 µM (active); in assay [2], 19.3 µM (active); in assay [17], 19.3 µM (active); in assay [5] it was 43.3 µM (active); in [8] it was 38.6 µM (active); in assay [9], 21.7 µM (active). The Potency in [10] is 38.9 µM (active); in assay [11] it was 34.7 µM (active); in assay [15], 12.2 µM (active); in assay [16] it was 12.2 µM (active). Moreover, the Potency entry in [3] and in assay [4] was “inactive” each time.

Regarding `Clc1ccc(Oc2ccccc2)cc1`, the Potency entry in assay [1], in assay [2], in [3], in assay [17], in assay [4] and in assay [5] was “inactive” in each case. In addition, the Potency entry in assay [6], in [7], in [8], in assay [9], in assay [10] and in [11] was “inactive” throughout. In addition, the Potency result in assay [13], in assay [14], in [15] and in assay [16] was “inactive” throughout. In addition, the compound was classed as inactive in assay [12].
